Unmarked numbers belong to inactive results. Activity calls are given as the source filed them.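 The calls were made as follows: active = inhibition above about 23% in any of six single-dose repeats (limit read from the data); inactive = the rest.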

Sequence of Intestinal-type alkaline phosphatase (Homo sapiens) (P09923 whole entry, looked up): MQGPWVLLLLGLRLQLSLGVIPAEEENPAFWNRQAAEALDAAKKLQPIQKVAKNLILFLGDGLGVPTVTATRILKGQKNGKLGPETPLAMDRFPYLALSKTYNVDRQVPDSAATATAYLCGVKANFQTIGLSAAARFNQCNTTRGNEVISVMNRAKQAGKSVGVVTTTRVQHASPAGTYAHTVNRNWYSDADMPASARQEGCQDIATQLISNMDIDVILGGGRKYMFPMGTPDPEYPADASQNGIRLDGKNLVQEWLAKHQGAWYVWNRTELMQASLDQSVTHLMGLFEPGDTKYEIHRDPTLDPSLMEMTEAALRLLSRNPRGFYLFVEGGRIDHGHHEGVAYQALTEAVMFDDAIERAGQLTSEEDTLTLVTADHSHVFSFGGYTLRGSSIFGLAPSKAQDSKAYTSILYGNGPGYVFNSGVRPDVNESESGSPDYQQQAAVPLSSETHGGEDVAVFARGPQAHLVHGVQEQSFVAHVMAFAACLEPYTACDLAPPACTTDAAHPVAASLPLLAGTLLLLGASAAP

This experiment concerns the target Intestinal-type alkaline phosphatase (Homo sapiens) (UniProt P09923). The experiment is described as follows: human IAP inhibitors, confirmation, biochemical, luminescence, single concentration, uHTS hits (AID 434927).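 Also: plate controls were DMSO wells with enzyme for no effect and wells lacking enzyme for full effect.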 The following applies: purified human IAP, CDP-Star luminescence, 30 min; at 8.3 µM; active compounds read high.
Take `O=C(/C=C/c1ccc(O)cc1)c1ccc(NC2=C(N3CCCCC3)C(=O)c3ccccc3C2=O)cc1`: the inhibition is -0.00319%.
In the case of `Cc1nc(Nc2nc3c(c(=O)[nH]2)CCC3)nc2ccccc12`, the inhibition is -77.6%.
Under `O=c1c2c(-c3cccs3)csc2ncn1-c1ccc(Br)cc1` stands -112%; under `O=C(O)c1ccccc1C(=O)Nc1cc(-c2ccccc2)[nH]n1`, 61.7% (active); under `O=c1cc(-c2ccccc2)[nH]n1-c1nc2ccccc2[nH]1`, -58.4%.
Consider `O=C(CN1CCN(C(=O)N2CCCCC2)CC1)Nc1ccc(F)cc1`, for which the inhibition is -97.3%.
Regarding `CC(=O)c1ccc(NC(=O)C2CCCN2S(=O)(=O)c2cccs2)cc1` (centres undefined), the inhibition was -85.1%.
In the case of `Cc1ccc(O)c(N/C=C/C(=O)c2ccc(F)cc2)c1`, the inhibition was -120%.
Turning to `CCOc1cccc(-c2nc(C(N)=O)c3[nH]c(=O)n(-c4cccc(Cl)c4)c3n2)c1O`, the inhibition was -74.5%.
Regarding `Cc1cccc(OCC(=O)NNC(=O)c2ccc3nc[nH]c3c2)c1`, the inhibition is -117%.
Consider `C=CCN1C(=O)C2(NNc3ccccc3O2)c2ccccc21` (centres undefined), for which the inhibition is -92.8%.
Under `CN(CC(=O)Nc1ccccc1F)CC(=O)Nc1ccc(F)c(F)c1F` stands 51.6% (active); under `CCOc1cccc(OCCOCCOc2ccccc2C(C)=O)c1`, -219%; under `C=CCn1c(O)c(N=Nc2ccccc2O)c2ccccc21`, 36.2% (active).
As to `CC(C)C(=O)NC(=S)Nc1ccccc1C(=O)Nc1ccccc1`, the inhibition is -108%.
For the compound `CC(C)(C)N/N=C/c1c(O)n(-c2ccc(Cl)cn2)c(=O)c2ccccc12`, the inhibition is -93.3%.
As for `Cc1ccc(NC(=O)c2ccncc2)cc1[N+](=O)[O-]`, the inhibition is 53.7% (active).
For `O=C(CCNS(=O)(=O)c1ccccc1C(F)(F)F)NNC(=O)c1csc(N2CCOCC2)n1` the value was 0.0741%; for `Nc1c(N2CCCC2)cc(Cl)c2nonc12`, 41.3% (active); for `c1ccc(Nc2ccnc(Nc3ccccc3)n2)cc1`, -43.5%.
Regarding `O=S(=O)(c1ccccc1)N1CCCC1c1cccs1` (centres undefined), the inhibition is -172%.
Consider `CCOCCCNC(=O)CCC(=O)NNc1nc2ccccc2c2nc(-c3ccccc3)nn12`, for which the inhibition is 48.4% (active).
`O=C(/C=C/c1ccccc1O)c1ccco1`: the inhibition is -104%.
Under `CN(C)S(=O)(=O)c1cccc(NC(=S)NNC(=O)c2cc3ccccc3cc2O)c1` stands 72.3% (active).
Turning to `O=C1Nc2ccccc2/C1=N\N=C\c1ccc(O)c(O)c1`, the inhibition was 61.5% (active).
Under `N#Cc1c(-c2ccccc2)nc(N2CCOCC2)[nH]c1=O` stands 27.5% (active); under `Cc1nn(C)c(C(=O)NNC(=S)NCc2ccccc2)c1Cl`, -141%.
`O=C(CCCCC(=O)NNC(=O)COc1ccccc1)NNC(=O)COc1ccccc1`: the inhibition is -88.4%.
Regarding `CC(C)Oc1ccc(CCC(=O)NNC(=S)NCc2ccccc2)cc1`, the inhibition was 46.5% (active).
For `Cc1cccc(NS(=O)(=O)c2cccc(C(=O)NNC(=O)c3ccccc3O)c2)c1` the value was 29.2% (active); for `N#C/C(=C\c1ccc(O)c(O)c1)C(=O)c1ccc(O)c(O)c1`, 74.3% (active).
Under `O=C1Nc2ccc(Br)cc2C12NNc1ccccc1O2` (centres undefined) stands 35% (active); under `Cc1cc(C(=O)NNC(=O)COc2c(C)cc(Br)cc2C)n[nH]1`, -0.057%; under `O=c1c2ccccc2nc(N/N=C/c2c(O)ccc3ccccc23)n1O`, -53.7%.

By inhibition is commonly meant the relative decrease from the control value, in per cent.
